Results from PubChem BioAssay (Tox21).
Inconclusive results are not listed. Where a call stands in place of a potency, no number is given. A number with no mark means an inactive call. The source made the active and inactive calls. Unless noted, the call rests on the fitted dose curve; in most records, active means well fitted curve in the direction sought with a large enough effect in the repeat runs; inconclusive means weak or mixed curves; inactive means no such curve, though single readings can be large; an effect the other way counts as inactive or inconclusive.

Key:
[1] = target: Peroxisome proliferator-activated receptor gamma (Homo sapiens) (UniProt P37231); assay: qHTS assay to identify small molecule agonists of the peroxisome proliferator-activated receptor gamma (PPARg) signaling pathway (AID 743094; active means well fitted activation curve with a large enough effect in the signal ratio in the repeat runs, not every such curve was filed as active; the % refers to the signal ratio)
Chain of Peroxisome proliferator-activated receptor gamma (Homo sapiens) (P37231 whole entry, looked up): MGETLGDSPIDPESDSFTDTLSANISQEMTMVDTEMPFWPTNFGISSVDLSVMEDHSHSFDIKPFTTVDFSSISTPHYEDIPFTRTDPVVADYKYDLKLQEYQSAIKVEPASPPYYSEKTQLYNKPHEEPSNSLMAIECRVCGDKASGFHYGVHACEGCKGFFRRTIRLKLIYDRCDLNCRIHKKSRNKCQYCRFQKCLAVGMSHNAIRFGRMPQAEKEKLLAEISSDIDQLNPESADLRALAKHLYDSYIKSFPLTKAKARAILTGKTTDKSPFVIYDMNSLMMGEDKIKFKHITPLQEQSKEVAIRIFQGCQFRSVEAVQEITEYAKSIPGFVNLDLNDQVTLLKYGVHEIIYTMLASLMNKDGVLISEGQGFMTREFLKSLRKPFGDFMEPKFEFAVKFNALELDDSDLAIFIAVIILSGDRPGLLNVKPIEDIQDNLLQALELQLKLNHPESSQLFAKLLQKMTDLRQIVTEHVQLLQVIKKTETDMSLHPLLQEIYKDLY
Outline: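 HEK293H PPARg-bla cells, 5 h settle at 37C/5% CO2; compound (DMSO) 17 h, 37C; B/G FRET substrate 1 h RT; fluorescence intensity read-out. qHTS format.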

[2] = qHTS assay to identify small molecule antagonists of the peroxisome proliferator-activated receptor gamma (PPARg) signaling pathway - cell viability counter screen (AID 743194); conditions: Potency: co-treated with 50 nM rosiglitazone; further: nearly all actives have a fitted effect of over 55% in size
Outline: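 Viability was measured as CellTiter-Glo luminescence in GeneBLAzer PPARg UAS-bla HEK293H cells. These cells had been exposed 17 h at 37 C to compounds together with rosiglitazone at 50 nM final, with the beta-lactamase readout taken in the same wells.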

[3] = qHTS assay for small molecule agonists of the antioxidant response element (ARE) signaling pathway (AID 743202; active means well fitted activation curve with a large enough effect in the signal ratio in the repeat runs, not every such curve was filed as active; the % refers to the signal ratio; further: potency means the concentration at half of the fitted maximal effect)
Outline: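 After 16 hours of compound treatment at 37 C, HepG2 cells with a stably integrated ARE-driven beta-lactamase reporter were loaded 2 hours at room temperature with LiveBLAzer B/G FRET substrate and fluorescence intensity measured.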

[4] = qHTS assay for small molecule agonists of the antioxidant response element (ARE) signaling pathway - cell viability counter screen (AID 743203; calls by dose curve; further: nearly all actives have a fitted effect of over 55% in size)
Outline: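 Luminescence read-out (CellTiter-Glo, 30 min at room temperature) measured cell viability in the same wells as the ARE beta-lactamase reporter. HepG2 ARE-bla cells were treated with compounds for 16 hrs at 37C/5% CO2.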

[5] = qHTS assay for small molecule activators of the heat shock response signaling pathway - cell viability counter screen (AID 743209); further: nearly all actives have a fitted effect of over 50% in size
Outline: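 HSE-bla HeLa; 1500 cells/well; overnight 37 C, 5% CO2; compound 5 h 37 C; LiveBLAzer B/G substrate 2.5 h RT; CellTiter-Glo 30 min RT; luminescence.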

[6] = qHTS assay for small molecule activators of the heat shock response signaling pathway (AID 743210; active means well fitted activation curve with a large enough effect in the signal ratio in the repeat runs, with a control signal flat, not every such curve was filed as active; the % refers to the signal ratio; further: series mostly up to about 63 µM)
Outline: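 Compound exposure lasted 5 h at 37 C in HeLa cells carrying a heat-shock-element-driven beta-lactamase reporter. Read-out: fluorescence intensity after 2.5 h room-temperature loading with LiveBLAzer B/G FRET substrate.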

[7] = qHTS assay to identify small molecule agonists of the peroxisome proliferator-activated receptor delta (PPARd) signaling pathway - cell viability counter screen (AID 743211); further: nearly all actives have a fitted effect of over 55% in size
Outline: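 PPARd-bla HEK293H cells (UAS-beta-lactamase reporter) were treated with compounds for 17 h at 37 C. Viability was then read in the same wells by CellTiter-Glo luminescence after 30 min at room temperature.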

[8] = target: Peroxisome proliferator-activated receptor delta (Homo sapiens) (UniProt Q03181); assay: qHTS assay to identify small molecule agonists of the peroxisome proliferator-activated receptor delta (PPARd) signaling pathway (AID 743212; calls by dose curve)
Chain of Peroxisome proliferator-activated receptor delta (Homo sapiens) (Q03181 whole entry, looked up): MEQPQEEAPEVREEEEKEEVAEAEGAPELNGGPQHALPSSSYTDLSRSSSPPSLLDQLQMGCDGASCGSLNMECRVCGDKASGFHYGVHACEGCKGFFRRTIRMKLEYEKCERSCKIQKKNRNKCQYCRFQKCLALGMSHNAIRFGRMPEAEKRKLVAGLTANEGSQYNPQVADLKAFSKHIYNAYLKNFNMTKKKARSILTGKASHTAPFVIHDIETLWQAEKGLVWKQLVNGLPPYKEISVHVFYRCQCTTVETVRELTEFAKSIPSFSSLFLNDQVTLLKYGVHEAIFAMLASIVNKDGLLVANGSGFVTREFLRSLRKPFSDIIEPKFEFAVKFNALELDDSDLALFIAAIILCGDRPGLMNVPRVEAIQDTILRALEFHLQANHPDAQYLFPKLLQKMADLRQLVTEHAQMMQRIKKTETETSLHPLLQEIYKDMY
Outline: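 Beta-lactamase reporter readout: a ratiometric FRET signal from the LiveBLAzer substrate after 2 h at room temperature. Compound exposure at 37 °C in PPARδ-bla HEK293H cells driven by an upstream activator sequence.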

[9] = qHTS assay to identify small molecule antagonists of the peroxisome proliferator-activated receptor delta (PPARd) signaling pathway - cell viability counter screen (AID 743213); further: nearly all actives have a fitted effect of over 50% in size
Outline: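 Agonist-stimulated (L165041, 300 nM final) HEK293H PPARd UAS-bla cells are exposed to compounds for 17 h at 37 C, and ATP-based luminescence (CellTiter-Glo) from the same wells reports cytotoxicity.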

[10] = target: Peroxisome proliferator-activated receptor delta (Homo sapiens) (UniProt Q03181); assay: qHTS assay to identify small molecule antagonists of the peroxisome proliferator-activated receptor delta (PPARd) signaling pathway (AID 743215; active means well fitted inhibition curve with a large enough effect in the signal ratio in the repeat runs, not every such curve was filed as active; the % refers to the signal ratio; further: series mostly up to about 62 µM)
Outline: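 HEK293H GeneBLAzer PPARd UAS-bla reporter cells; cpd + L165041 300 nM final, 17 h 37 C; LiveBLAzer B/G FRET substrate 2 h RT; fluorescence intensity read-out. Antagonist mode.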

[11] = target: Bile acid receptor (Homo sapiens) (UniProt Q96RI1); assay: qHTS assay to identify small molecule antagonists of the farnesoid-X-receptor (FXR) signaling pathway (AID 743217; active means well fitted inhibition curve with a large enough effect in the signal ratio in the repeat runs, not every such curve was filed as active; the % refers to the signal ratio)
Chain of Bile acid receptor (Homo sapiens) (Q96RI1 whole entry, looked up): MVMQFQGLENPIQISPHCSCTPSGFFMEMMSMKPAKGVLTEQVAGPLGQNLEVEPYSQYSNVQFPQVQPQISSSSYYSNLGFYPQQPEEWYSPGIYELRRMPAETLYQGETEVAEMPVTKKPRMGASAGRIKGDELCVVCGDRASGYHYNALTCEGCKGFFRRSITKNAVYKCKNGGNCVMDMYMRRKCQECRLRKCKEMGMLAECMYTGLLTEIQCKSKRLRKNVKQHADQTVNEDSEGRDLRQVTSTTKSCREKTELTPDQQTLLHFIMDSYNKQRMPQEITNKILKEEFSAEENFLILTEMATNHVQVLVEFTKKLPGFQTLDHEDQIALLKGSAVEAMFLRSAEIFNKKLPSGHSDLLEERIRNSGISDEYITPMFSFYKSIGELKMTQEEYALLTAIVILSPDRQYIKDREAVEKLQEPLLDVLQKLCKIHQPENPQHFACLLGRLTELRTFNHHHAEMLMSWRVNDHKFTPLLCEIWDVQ
Outline: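 Read-out: beta-lactamase FRET fluorescence (LiveBLAzer B/G substrate, 2 h, room temperature) in GeneBLAzer FXR-UAS-bla HEK 293T cells. Compounds were co-dosed with 50 uM chenodeoxycholic acid (final) and incubated 16 h at 37 °C.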

[12] = qHTS assay to identify small molecule agonists of the farnesoid-X-receptor (FXR) signaling pathway - cell viability counter screen (AID 743218); further: nearly all actives have a fitted effect of over 45% in size
Outline: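 Luminescence from CellTiter-Glo, read after 30 min at RT, reports viability of GeneBLAzer FXR-UAS-bla HEK 293T cells treated 16 h with compounds in the wells used for the beta-lactamase reporter.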

[13] = target: Bile acid receptor (Homo sapiens) (UniProt Q96RI1); assay: qHTS assay to identify small molecule agonists of the farnesoid-X-receptor (FXR) signaling pathway (AID 743220; active means well fitted activation curve with a large enough effect in the signal ratio in the repeat runs, not every such curve was filed as active; the % refers to the signal ratio)
Outline: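 FXR-UAS-bla HEK 293T cells carrying a UAS-driven beta-lactamase reporter were plated for 5 h at 37C/5% CO2, then exposed to DMSO-dissolved Tox21 10K compounds for 16 h at 37C. A LiveBLAzer B/G FRET substrate was loaded for 2 h at room temperature before fluorescence reading.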

[14] = qHTS assay to identify small molecule antagonists of the farnesoid-X-receptor (FXR) signaling pathway - cell viability counter screen (AID 743221; active means well fitted cell-killing curve with a large enough effect in the repeat runs, not every such curve was filed as active; further: nearly all actives have a fitted effect of over 50% in size)
Outline: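 FXR-UAS-bla HEK 293T cells were treated with test compounds plus chenodeoxycholic acid (50 uM final) for 16 h at 37 C. Cell viability in the same wells was then read as CellTiter-Glo luminescence after 30 min at room temperature.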

[15] = target: Vitamin D3 receptor (Homo sapiens) (UniProt P11473); assay: qHTS assay to identify small molecule agonists of the vitamin D receptor (VDR) signaling pathway (AID 743222; calls by dose curve)
Chain of Vitamin D3 receptor (Homo sapiens) (P11473 whole entry, looked up): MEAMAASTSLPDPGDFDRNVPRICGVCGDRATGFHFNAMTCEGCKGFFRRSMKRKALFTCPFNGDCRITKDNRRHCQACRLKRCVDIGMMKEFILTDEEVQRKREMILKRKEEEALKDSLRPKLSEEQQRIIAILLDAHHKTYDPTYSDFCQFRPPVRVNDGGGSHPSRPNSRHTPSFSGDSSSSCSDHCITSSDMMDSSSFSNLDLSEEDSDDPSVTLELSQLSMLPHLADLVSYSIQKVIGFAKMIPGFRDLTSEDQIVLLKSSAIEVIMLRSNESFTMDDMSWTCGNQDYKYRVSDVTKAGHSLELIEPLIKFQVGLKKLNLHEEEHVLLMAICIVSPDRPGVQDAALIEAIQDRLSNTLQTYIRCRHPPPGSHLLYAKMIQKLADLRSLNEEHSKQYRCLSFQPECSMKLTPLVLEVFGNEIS
Outline: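 Beta-lactamase reporter readout (LiveBLAzer B/G FRET, 2 h RT) in VDR-bla cells after 16 h compound treatment at 37C, 5% CO2; cells pre-incubated 4 h before pin transfer of DMSO solutions.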

[16] = target: Vitamin D3 receptor (Homo sapiens) (UniProt P11473); assay: qHTS assay to identify small molecule antagonists of the vitamin D receptor (VDR) signaling pathway (AID 743223; active means well fitted inhibition curve with a large enough effect in the signal ratio in the repeat runs, not every such curve was filed as active; the % refers to the signal ratio)
Outline: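 VDR-bla cells were plated, incubated 4 h at 37C, then given compound and 1alpha,25-dihydroxyvitamin D3 (3 nM final). After 16 h at 37C, LiveBLAzer B/G FRET substrate was added for 2 h at room temperature and fluorescence read.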

[17] = qHTS assay to identify small molecule agonists of the vitamin D receptor (VDR) signaling pathway - cell viability counter screen (AID 743224); further: series mostly up to about 63 µM; nearly all actives have a fitted effect of over 50% in size
Outline: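 Cytotoxicity counter screen: VDR-bla cells, 16 h compound exposure at 37C, 5% CO2; CellTiter-Glo luminescence, 30 min RT, same wells as bla read.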

[18] = target: Peroxisome proliferator-activated receptor gamma (Homo sapiens) (UniProt P37231); assay: qHTS assay to identify small molecule antagonists of the peroxisome proliferator-activated receptor gamma (PPARg) signaling pathway (AID 743191; calls by dose curve; further: series mostly up to about 63 µM; nearly all actives have a fitted effect of over 30% in size)
Outline: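 Beta-lactamase reporter under UAS control in HEK293H PPARg-bla cells; compound treatment 17 h at 37C. Read-out: fluorescence intensity after 1 h room-temperature incubation with LiveBLAzer B/G FRET substrate.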

[19] = qHTS assay to identify small molecule that activate the aryl hydrocarbon receptor (AhR) signaling pathway - cell viability counter screen (AID 743086);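 further: HepG2 liver cells carrying the AhR DRE luciferase reporter; series mostly up to about 70 µM; nearly all actives have a fitted effect of over 45% in size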
Outline: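 Cytotoxicity counter screen: CellTiter-Fluor signal (30 min, 37 C) in 4000 HepG2 cells/well carrying the DRE-luciferase reporter, following 24 h compound exposure at 37 C.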

Structure (SMILES) | outcome [1] | Potency [2] | Potency [3] | Potency [4] | Potency [5] | Potency [6] | Potency [7] | outcome [8] | Potency [9] | Potency [10] | outcome [11] | Potency [12] | outcome [13] | Potency [14] | outcome [15] | outcome [16] | Potency [17] | Potency [18] | Potency [19]
CCC(C(N)=O)N1CCCC1=O (configuration not stated) | inactive | inactive | inactive | inactive | inactive | inactive | inactive | inactive | inactive | inactive | inactive | inactive | inactive | inactive | inactive | inactive | inactive |  | 
CC(Cc1ccccc1)NCCCCl (configuration not stated) |  | inactive | inactive | inactive | inactive | inactive | inactive |  |  | inactive | inactive | inactive | inactive | inactive | inactive | inactive | inactive |  | 
CCCOC(=O)c1cncn1C(C)c1ccccc1 (configuration not stated) |  | inactive | inactive | inactive | inactive | inactive | inactive | inactive | inactive | inactive |  | inactive |  | inactive |  |  | inactive | inactive | 
COP(=O)(O)OC | inactive | inactive | inactive | inactive | inactive | inactive | inactive | inactive | inactive | inactive | inactive | inactive | inactive | inactive |  |  | inactive | inactive | 
O=C(NC(O)C(Cl)(Cl)Cl)NC(O)C(Cl)(Cl)Cl (configuration not stated) |  | inactive | inactive | inactive | inactive | inactive | inactive |  | inactive |  |  | inactive |  | inactive | inactive | inactive | inactive |  | inactive
CC(=O)OCC1=C(C(=O)O)N2C(=O)[C@@H](N)[C@H]2SC1 |  | inactive | inactive | inactive |  | inactive | inactive | inactive |  | inactive | inactive | inactive | inactive | inactive | inactive | inactive | inactive |  | 
CCOC(=O)COc1ccc(Cl)cc1Cl |  | inactive | inactive | inactive | inactive | inactive | inactive | inactive | inactive | inactive |  | inactive |  | inactive |  |  | inactive |  | inactive
C1CN2CCC1CC2 |  | inactive | inactive | inactive | inactive | inactive | inactive |  | inactive | inactive | inactive | inactive | inactive | inactive |  |  | inactive | inactive | 
O=[N+]([O-])c1cccc(CCl)c1 |  | inactive | 31.3 µM (active) | inactive | inactive | inactive | inactive |  | inactive |  |  | inactive |  | inactive | inactive | inactive | inactive |  | inactive
CCC(C)C(C)(COC(N)=O)COC(N)=O (configuration not stated) |  | inactive | inactive | inactive | inactive | inactive | inactive |  | inactive |  |  | inactive |  |  |  |  | inactive | inactive | 
COC[C@@H](NC(C)=O)C(=O)NCc1ccccc1 |  | inactive |  | inactive | inactive | inactive | inactive | inactive |  | inactive |  | inactive |  |  | inactive |  | inactive | inactive | 
CCN1CCCC1CNC(=O)C(O)(c1ccccc1)c1ccccc1 (configuration not stated) |  |  |  | inactive | inactive | inactive | inactive |  |  |  | inactive | inactive | inactive | inactive | inactive | inactive | inactive | inactive | 
CCc1ccc(C2CCNCC2)cc1 |  | inactive | inactive | inactive | inactive | inactive | inactive | inactive | inactive | inactive |  | inactive |  |  |  |  | inactive | inactive | 
CCC(CC)(CNC(=O)CCCO)c1cccc(OC)c1 |  |  | inactive | inactive | inactive | inactive |  | inactive | inactive |  |  | inactive |  |  | inactive | inactive | inactive |  | 
CON(C)C(=O)Nc1ccc(Br)cc1 |  | inactive | inactive | inactive | inactive | inactive | inactive | inactive | inactive | inactive |  | inactive | inactive | inactive | inactive |  | inactive |  | inactive
C=CCC1(C(C)CC)C(=O)NC(=O)NC1=O (configuration not stated) |  | inactive |  | inactive | inactive |  | inactive |  | inactive | inactive |  | inactive |  | inactive | inactive | inactive | inactive | inactive | 
CCN(CCO)CCn1c(Cc2ccccc2)nc2c1c(=O)n(C)c(=O)n2C | inactive | inactive | inactive | inactive | inactive | inactive | inactive |  | inactive |  | inactive |  | inactive | inactive |  |  | inactive |  | 
ClCCN1CCCC1 |  | inactive |  | inactive |  | inactive | inactive | inactive | inactive | inactive |  | inactive |  | inactive | inactive | inactive | inactive |  | 
Oc1ccc(Cc2ccc(O)cc2)cc1 | inactive | inactive | 27.5 µM (active) | inactive | inactive |  | inactive | inactive |  | inactive |  | inactive |  | inactive |  |  | inactive |  | 
O=C(Cl)OCc1ccccc1 | inactive | inactive | inactive | inactive | inactive |  | inactive |  | inactive |  |  | inactive |  |  |  |  | inactive |  | 
CCCOc1nn(C(=O)NS(=O)(=O)c2ccccc2C(=O)OC)c(=O)n1C | inactive | inactive | inactive | inactive | inactive | inactive | inactive | inactive |  | inactive |  |  |  | inactive | inactive |  | inactive | inactive | 
CCCC(C)C1(CC)C(=O)N=C(S)NC1=O (configuration not stated) |  | inactive | inactive | inactive | inactive | inactive | inactive |  | inactive |  |  | inactive |  |  | inactive | inactive | inactive |  | 
